Measurements taken from PubChem BioAssay (Tox21).
Results filed as inconclusive are left out. A call without a number means that no potency is given here. Activity calls are given as the source filed them. Calls come from the whole dose curve; as a rule, active = well fitted cell-killing curve with a large enough effect in the repeat runs; inconclusive = weak or mixed curves, or effect the other way; inactive = flat fitted curve, though single readings scatter.
Potency is the fitted concentration of half-maximal effect.

Assay: cAMP Responsive Elements (CRE) small molecule antagonists, cell-based qHTS assay: qHTS cell viability counter screen (AID 2060913); note: nearly all actives have a fitted effect of over 40% in size
Conditions: CRE-bla HEK293T viability, CellTiter-Glo luminescence, 5 h; series mostly up to 92.4 µM
From the text: U.S. Tox21 Program National Center for Advancing Translational Sciences [NCATS] Division of Preclinical Innovation [DPI] U.S. Environmental Protection Agency [EPA] National Institutes of Environmental Health Sciences [NIEHS] National Toxicology Program [NTP] U.S. Food and Drug Administration [FDA] Tox21 Assay Overview: CREB (cyclic-AMP Responsive Element Binding Protein) is a cellular transcription factor. It binds to certain DNA sequences called cAMP Responsive Elements (CRE) and regulates the transcription of the genes. […] This cell line can be used to find agonists/antagonists of the cyclic AMP signaling pathway. The activation of the report gene under culture conditions can be detected by fluorescence intensity. This cell line has been used to screen the Tox21 10K compound library to identify agonists that induce oxidative stress. The cytotoxicity of the Tox21 compound library against the CRE-bla cell line was tested in parallel by measuring the cell viability using CellTiter-Glo assay (Promega, Madison, WI) in the same wells.
Tox21 Assay Protocol Summary: CRE-bla Hek 293T cells were suspended in assay medium (DMEM containing 10% dialyzed FBS, 0.1 mM NEAA, 1 mM sodium pyruvate and 25 mM HEPES) and dispensed at 2,000 cells/4 uL /well into 1536-well black wall/clear bottom plates using a Multidrop Combi (ThermoFisher Scientific, Waltham, MA) dispenser. After the assay plates were incubated at 37 C/5% CO2 for 18 hrs, 23 nL of compounds dissolved in DMSO, positive controls or DMSO only was transferred to the assay plate by a pintool workstation (Kalypsys, San Diego, CA), followed by addition of 1 uL of 1.25uM NKH477 (0.25 uM as final concentration) in assay medium using a Flying Reagent Dispenser (Aurora Discovery, San Diego, CA). The plates were incubated at 37 C and 5% CO2 for 3 hrs. Then 1 uL of LiveBLAzer B/G FRET substrate (Invitrogen, Carlsbad, CA) was added to each well using Bioraptr Flying Reagent Dispenser (FRD, Aurora Discovery, San Diego, CA). The plates were incubated at room temperature for 2 h, then fluorescence intensities were measured using an Envision plate reader (PerkinElmer, Shelton, CT) at Excitation 405nm, Emission 460nm and 530nm. The % activity was determined from the ratio of 460nm/530nm. For cell viability readout that measures cytotoxicity, 4 uL /well of CellTiter-Glo reagent was added into the assay plates using Bioraptr FRD. After 30 min incubation at room temperature, the luminescence intensity in the assay plates was measured using a ViewLux (PerkinElmer, Shelton, CT) plate reader.
For C[C@]12C=CC(=O)C=C1CC[C@H]1[C@@H]3C[C@@H](O)[C@](O)(C(=O)CO)[C@@]3(C)C[C@H](O)[C@@]12F, the Potency was “inactive”.
With Nc1cc(S(=O)(=O)O)ccc1S(=O)(=O)O the Potency was “inactive”.
In the case of c1cnccn1, the Potency is reported as “inactive”.
With CSSc1ccoc1C the Potency was “inactive”.
In the case of O=C(O)c1ccccc1C(c1ccc(O)cc1)c1ccc(O)cc1, the Potency is reported as “inactive”.
With Nc1cc(Cl)c(O)c(Cl)c1 the Potency was “inactive”.
With NC(=O)NNc1ccccc1 the Potency was “inactive”.
With CN(C)CCN(C)CCN(C)C the Potency was “inactive”.
For C#CC(O)CCC (stereo not given), the Potency was “inactive”.
With COc1cc(OC)cc(OC)c1 the Potency was “inactive”.
In the case of C1COC1, the Potency is reported as “inactive”.
With CC/C=C\CCOC(=O)CC the Potency was “inactive”.
In the case of CCOc1ccc(NC(C)=O)cc1N, the Potency is reported as “inactive”.
With Nc1cc(C(=O)O)c(O)c(S(=O)(=O)O)c1 the Potency was “inactive”.
With C=C(C)C(=O)OCCOCCOCCOC(=O)C(=C)C the Potency was “inactive”.
In the case of COC(=O)c1sccc1S(N)(=O)=O, the Potency is reported as “inactive”.
In the case of O=S(c1cc(Cl)cc(Cl)c1O)c1cc(Cl)cc(Cl)c1O, the Potency is reported as “inactive”.
In the case of O=C(CCCN1CCN(c2ccccn2)CC1)c1ccc(F)cc1, the Potency is reported as “inactive”.
With C[C@]12CC[C@@H]3c4ccc(O)cc4CC[C@H]3[C@@H]1CC[C@@H]2OC(=O)CCC1CCCC1 the Potency was “inactive”.
With c1cc[nH]c1 the Potency was “inactive”.
In the case of C[C@H](CCC(=O)O)[C@H]1CC[C@H]2[C@@H]3C(=O)C[C@@H]4CC(=O)CC[C@]4(C)[C@H]3CC(=O)[C@]12C, the Potency is reported as “inactive”.
For CCc1ccc(C)nc1, the Potency was “inactive”.
With C=CC(C)(CCC=C(C)C)OC(C)=O (stereo not given) the Potency was “inactive”.
For O=[N+]([O-])c1cc(N(CCO)CCO)ccc1NCCO, the Potency was “inactive”.
With OCC(O)CO the Potency was “inactive”.
With CN1CCN(C)CC1 the Potency was “inactive”.
In the case of Cn1cnc2c(F)c(Nc3ccc(Br)cc3Cl)c(C(=O)NOCCO)cc21, the Potency is reported as “inactive”.
With COc1ccc2c(c1OC)C(=O)O[C@@H]2[C@H]1c2c(cc3c(c2OC)OCO3)CCN1C the Potency was “inactive”.
In the case of NC(=O)c1ccccc1C(N)=O, the Potency is reported as “inactive”.
In the case of O=[N+]([O-])c1ccc(Nc2ccc(Nc3ccccc3)c(S(=O)(=O)O)c2)c([N+](=O)[O-])c1, the Potency is reported as “inactive”.
With C=C(C)C(=O)OCC(O)COc1ccc(C(C)(C)c2ccc(OCC(O)COC(=O)C(=C)C)cc2)cc1 (stereo not given) the Potency was 61.1 µM (active).
With Nc1ccc(C(=O)O)cc1 the Potency was “inactive”.
For CO[C@H]1O[C@H](CO)[C@@H](O)[C@H](O)[C@H]1O, the Potency was “inactive”.
For CC1=C(/C=C/C(C)=C/C=C/C(C)=C\C(=O)O)C(C)(C)CCC1, the Potency was “inactive”.
For C[C@]12CC[C@@H]3c4ccc(O)cc4CC[C@H]3[C@@H]1C[C@@H](O)[C@@H]2O, the Potency was “inactive”.
In the case of CC(C)(C)c1cc(CCC(=O)NCCCCCCNC(=O)CCc2cc(C(C)(C)C)c(O)c(C(C)(C)C)c2)cc(C(C)(C)C)c1O, the Potency is reported as “inactive”.
With CC(C)C(C)C the Potency was “inactive”.
With COc1cc(NS(=O)(=O)c2ccc(N)cc2)ncn1 the Potency was “inactive”.
With Cc1cccc(Nc2cc(Cl)nc(SCC(=O)O)n2)c1C the Potency was “inactive”.
In the case of O=C1c2ccccc2C(=O)C1c1ccc(Br)cc1, the Potency is reported as “inactive”.
